Where “and” joins values, the source holds several entries; their conditions need not be identical. Equal entries are not always repeated. Calls of active or inactive are those of the source. The calls were made as follows: active = hit-call score of the fitted dose curve at least 0.9, where 1 is the maximum; inactive = score below 0.9.
Assay: BSK_LPS_PGE2: BioMAP Diversity Plus: LPS Assay for Prostaglandin E2 (PGE2) Biomarker Activity (AID 2283082)
Conditions: primary human HUVEC with PBMC; actives raise or lower the signal
Protocol: BSK_LPS is a cell-based, multiplexed-readout assay that uses umbilical vein endothelium and peripheral blood mononuclear cells, a human vascular primary cell co-culture, with measurements taken at 24 hours after chemical dosing in a 96-well plate.BSK_LPS_PGE2 is an assay component measured in the BSK_LPS assay. It measures PGE2 antibody related to regulation of gene expression using ELISA technology.Data from the assay component BSK_LPS_PGE2 was analyzed into 1 assay endpoint. This assay endpoint, BSK_LPS_PGE2, was analyzed with bidirectional fitting relative to DMSO as the negative control and baseline of activity. Using a type of binding reporter, gain or loss-of-signal activity can be used to understand changes in the signaling as they relate to the gene PTGER2. Furthermore, this assay endpoint can be referred to as a primary readout, because this assay has produced multiple assay endpoints where this one serves a signaling function. To generalize the intended target to other relatable targets, this assay endpoint is annotated to the gpcr intended target family, where the subfamily is rhodopsin-like receptor.
The levels of cell surface (or secreted, indicated by the prefix "s") biomarker endpoints were measured by ELISA. Overt cytotoxicity to cells in confluent adherent cultures (all systems other than the BT system) was assessed by measuring total protein levels using sulforhodamine B (SRB) staining in parallel cultures at the time of biomarker measurements, indicated as SRB endpoints. For proliferation assays for adherent cell types, individual cell types are cultured at sub-confluence and relative cell numbers quantified by SRB staining at time points optimized for each system (48 h: 3C and CASM3C systems; 72 h: BT and HDF3CGF systems; 96 h: SAg system). SRB was performed by staining cells with 0.1% SRB after fixation with 10% TCA and reading wells at 560 nm.Viability and proliferation of PBMC (T cells) was quantified by Alamar Blue reduction for the SAg and BT systems. For PBMC viability (referred to as PBMC Cytotoxicity within the assay endpoint names), cells were plated (75,000/well in a 96-well plate) and then chemical samples added for 1 h before addition of activators, SEB and TSST-1 (20 ng/mL final concentration each). Cells were incubated for 90 h. Then, Alamar Blue (20 uL/well) (Invitrogen, Cat DAL1100) was added for 6 h, and the plates were read with a fluorescence microplate reader at 546/580 nm (excitation/emission). For PBMC proliferation, cells were plated and activated as above but incubated for only 16 h prior to addition of Alamar Blue. Plates were read after 6 h.
With `CNC[C@H](O)c1cccc(O)c1` the AC50 was 0.167 µM (active). In the case of `OC[C@H]1O[C@H](O[C@]2(CCl)O[C@H](CCl)[C@@H](O)[C@@H]2O)[C@H](O)[C@@H](O)[C@H]1Cl`, the outcome is reported as “inactive”. In the case of `O=C(O)c1cn(-c2ccc(F)cc2)c2cc(N3CCNCC3)c(F)cc2c1=O`, the outcome is reported as “inactive”. For `C=C[Si](OCC)(OCC)OCC`, the outcome was “inactive”. For `CCCCCCCCCCCCCCCCCC(=O)OCC(CC)CCCC` (stereo not given), the outcome was “inactive”. For `c1ccc2sc(SN(C3CCCCC3)C3CCCCC3)nc2c1`, the AC50 was 13.1 µM (active). With `O=[N+]([O-])c1cc(C(F)(F)F)ccc1Cl` the outcome was “inactive”. In the case of `CC1COc2ccccc2N1C(=O)C(Cl)Cl` (stereo not given), the outcome is reported as “inactive”. With `CC(=O)[C@H]1CC[C@H]2[C@@H]3CC=C4C[C@@H](O)CC[C@]4(C)[C@H]3CC[C@]12C` the AC50 was 3.97 µM (active). With `O=C(O)c1cn(C2CC2)c2cc(N3CCNCC3)c(F)cc2c1=O` the outcome was “inactive”. With `N#Cc1ccc(CC(=NNC(=O)Nc2ccc(OC(F)(F)F)cc2)c2cccc(C(F)(F)F)c2)cc1` the AC50 was 2.68 µM (active). With `CCCCC/C=C/C=C/C=O` the AC50 was 25.3 µM (active). For `C=CCOC(=O)CCC1CCCCC1`, the outcome was “inactive”. In the case of `C#C[C@]1(O)CC[C@H]2[C@@H]3CCC4=Cc5oncc5C[C@]4(C)[C@H]3CC[C@@]21C`, the AC50 is reported as 3.97 µM (active). For `COC(=O)c1ccc(C)cc1`, the outcome was “inactive”. In the case of `O=C1CCCCCCCCCCCCCCO1`, the AC50 is reported as 3.97 µM (active). For `O=C1OC2(c3cc(Br)c(O)c(Br)c3Oc3c2cc(Br)c(O)c3Br)c2c(Cl)c(Cl)c(Cl)c(Cl)c21`, the AC50 was 3.33 µM (active). With `Cc1ccc2n[nH]nc2c1` the outcome was “inactive”. In the case of `CCCCCCCCC=O`, the outcome is reported as “inactive”. For `CC(=O)OCCC(C)CC(C)(C)C` (stereo not given), the outcome was “inactive”. In the case of `Nc1cc([N+](=O)[O-])ccc1O`, the AC50 is reported as 3.97 µM (active) and 6.28 µM (active). With `CC(C)c1ccc(C(C)C)cc1` the outcome was “inactive”. With `CN(CCOc1ccc(CC2SC(=O)NC2=O)cc1)c1ccccn1` (stereo not given) the AC50 was 0.121 µM (active). In the case of `Cc1cc(C2(c3cc(C)c(O)cc3C)OS(=O)(=O)c3ccccc32)c(C)cc1O`, the outcome is reported as “inactive”. With `BrC1CCC(Br)C(Br)CCC(Br)C(Br)CCC1Br` (stereo not given) the AC50 was 3.87 µM (active). With `O=C=NC1CCC(CC2CCC(N=C=O)CC2)CC1` (stereo not given) the outcome was “inactive”. With `OC1OC[C@@H](O)[C@H](O)[C@H]1O` (stereo not given in full) the outcome was “inactive”. For `Nc1cc([N+](=O)[O-])ccc1Cl`, the outcome was “inactive”. For `CC(=O)Nc1ccccc1O`, the outcome was “inactive”. With `Cc1ccc(O)c(C(C)(C)C)c1` the outcome was “inactive”. With `CC1CCC(C(C)CS)CC1S` (stereo not given) the outcome was “inactive”. With `CC[Si](OC(C)=O)(OC(C)=O)OC(C)=O` the outcome was “inactive”. With `c1ccc2c(c1)c1cccc3ccc4cccc2c4c31` the outcome was “inactive”. With `O=P(c1ccccc1)(c1ccccc1)c1ccccc1` the outcome was “inactive”. With `CC(C)(COC(=O)c1ccccc1)COC(=O)c1ccccc1` the outcome was “inactive”. With `CCCCC(CC)COCCC#N` (stereo not given) the outcome was “inactive”. For `CC(=O)O[C@]1(C(C)=O)CC[C@H]2[C@@H]3C[C@H](C)C4=CC(=O)CC[C@]4(C)[C@H]3CC[C@@]21C`, the outcome was “inactive”. For `O=C(O)c1ccc([N+](=O)[O-])cc1`, the outcome was “inactive”. With `CCCCC(CC)COC(=O)/C=C\C(=O)OCC(CC)CCCC` (stereo not given) the outcome was “inactive”. For `CC(=O)/C=C/C1=C(C)CCCC1(C)C`, the outcome was “inactive”.

Source: PubChem BioAssay (EPA / NIEHS)
